In all, about 350,000 compounds went through this assay and about 2,300 (0.66%) were called active. The sample holds actives, similar compounds and a random draw of the others, so the mix is not that of the screen. Unmarked numbers belong to inactive results.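 Rule for the calls: active = mean inhibition of at least 50% after viability correction, with every replicate also passing that limit; inconclusive = mean reaches 50% but only one of two replicates passes; inactive = the rest.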

A short description of the assay: blockers of EWS/Fli transcriptional output – A673 cells, NR0B1 luciferase, luminescence, MLPCN library, primary screen (AID 651661).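 Note: firefly luciferase signal divided by Alamar Blue viability fluorescence both relative to DMSO.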 The following applies: A673 NR0B1-luciferase reporter, viability-normalised; at 12.6 µM; hits give high values. (In general: Reporter assays use an easily measured gene product as a stand-in for the process of interest.)
Take `COC(=O)CC1=NN(c2ccccc2)C(=O)C1`: the inhibition (as a rule, the relative decrease from the control value, in per cent) was 2.41%. On to `COCC(=O)Nc1ccc2c(c1)OC[C@@H](C)N(C(=O)c1cnccn1)C[C@H](C)[C@@H](OC)CN(C)C2=O`, for which the inhibition was -0.326%. As to `C[C@H](CO)N1C[C@H](C)[C@H](CN(C)Cc2ccc(C(F)(F)F)cc2)Oc2ccc(NC(=O)CCCCCC(=O)Nc3ccccc3N)cc2CC1=O`, the inhibition is 52.3% (active). Turning to `CO[C@@H]1CN(C)C(=O)c2cc(NC(=O)Nc3ccccc3F)ccc2OC[C@H](C)NC[C@H]1C`, the inhibition was -10.4%. Take `CCOC(=O)c1c(NC(=O)CSc2nccc(=O)[nH]2)sc(C)c1C`: the inhibition is 1.69%. Take `CCOc1ncccc1C(=O)Nc1ccc2c(c1)OCCO2`: the inhibition was -5.13%. As for `O=C(Nc1cc(F)ccc1F)N1CCCCN2[C@H](CO)[C@@H](c3ccc(-c4cccnc4)cc3)[C@@H]2C1`, the inhibition is -2.34%. Take `CN(CC(=O)NCc1ccc2c(c1)OCO2)CC(=O)Nc1ccc(F)c(F)c1F`: the inhibition was 3.77%.

As for `COc1ccc(-c2cc(NC=O)c3ncc(-c4cccc(C(=O)N(C)C)c4)n3c2)c(OC)c1`, the inhibition is 8.25%. Consider `COc1ccc(-c2cc(NC(C)=O)c3ncc(-c4cc(OC)c(OC)c(OC)c4)n3c2)cn1`, for which the inhibition was 64.5% (active). The result for `COC(=O)C1=C(C)N(Cc2ccc(C(F)(F)F)cc2)C(=NCc2ccccc2)NC1c1ccccc1C(F)(F)F` (stereo not drawn) reads 25.1%.

As for `Cc1ccc(S(=O)(=O)N(C)C[C@@H]2Oc3ccc(NS(=O)(=O)c4ccc(F)cc4)cc3CC(=O)N([C@@H](C)CO)C[C@H]2C)cc1`, the inhibition was -0.853%. Next, `COc1cccc(C(=O)Nc2ccc3c(c2)C(=O)N(C)C[C@@H](OC)[C@H](C)CN(C(=O)C2CCOCC2)[C@H](C)CO3)c1`: -12.9%; `C[C@@H](NC(=O)C[C@H]1C[C@@H]2c3cc(NC(=O)c4ccc5c(c4)OCO5)ccc3O[C@@H]2[C@@H](CO)O1)c1ccccc1`: 2.79%.

Consider `CCC(=O)N1C[C@H](C)[C@@H](OC)CN(C)C(=O)c2cc(NC(=O)c3cnccn3)ccc2OC[C@@H]1C`, for which the inhibition is 2.51%. For `CC(C)C(=O)Nc1ccc2c(c1)C(=O)N(C)[C@H]1CC[C@H](CC(=O)NCc3ccc(F)cc3)O[C@H]1CO2`, the inhibition was -4.82%.

In the case of `CCCC#Cc1ccc2c(c1)O[C@H](CN(C)C(=O)C1CCCCC1)[C@H](C)CN([C@H](C)CO)S2(=O)=O`, the inhibition is 9.13%. Take `Cc1cccc(CS(=O)(=O)c2ncc(Cl)c(C(=O)Nc3ccc(F)cc3)n2)c1`: the inhibition was 60.6% (active). Consider `N#C[C@@H]1[C@H](c2ccc(C#Cc3cccc(F)c3)cc2)[C@@H](CO)N1C(=O)C1CCCC1`, for which the inhibition is 59.3% (active). For `O=C(NCC[C@H]1CC[C@@H](NS(=O)(=O)c2cccc(Cl)c2)[C@@H](CO)O1)c1cnccn1`, the inhibition was -2.88%.

These data come from PubChem BioAssay AID651661 (Broad Institute, 2012).
